High-throughput results (PubChem)
Many of the other results were omitted from the sample, so hits are more common in it than they were.
Integrin act MD – qHTS for Activators of Integrin-Mediated Alleviation for Muscular Dystrophy; alpha7betagal myoblasts, beta-gal FDG fluorescence, 48 h; Potency, µM (highest dose often 38.3 µM), for the others: at the top dose activation, actives largely listed as activators; 350,000 compounds, 0.064% hits; AID 624291, 2012;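 also: potency is read from the fitted curve at half-maximal effect; 100% = response of the positive control SU9516; nearly all actives have a fitted effect of over 60% in size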
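Alpha7betagal+/- myoblasts (passage 13) were plated 16-24 hr, then exposed to compounds (1:260 dilution of DMSO stock) for 48 hours at 37C. After MPER lysis, β-galactosidase reporter activity was read as FDG fluorescence (ex 480/em 540) after 30 minutes.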
RORg inh – qHTS for inhibitors of ROR gamma transcriptional activity; Drosophila S2 Gal4-RORgamma UAS-luciferase reporter, 20 h; AID 2551, 2010; 310,000 compounds, 5.4% hits; Potency, µM (series often up to 53.6 µM), without a hit: top-dose activity change, negative = inhibition, actives largely listed as inhibitors; also: potency is read from the fitted curve at half-maximal effect; % is scaled to controls: 0 for no effect and ±100 for the full control effect; nearly all actives have a fitted effect of over 60% in size
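Drosophila Schneider cells stably carrying a metallothionein-driven Gal4 DBD–ROR gamma fusion and a UAS-Photinus luciferase reporter were exposed to compound for 1 hr, then induced with copper sulfate (700 uM final) for 20 hr at ambient temperature before luminescence reading.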
ERG Ets-DNA blk – qHTS for Small Molecule Inhibitors of the ERG Ets/DNA interaction; fluorescence polarization, His-ERG Ets domain / labelled DNA; Potency, µM (top dose mostly 76.9 µM), for the others: at the top dose FP activity, negative = inhibition, hits mostly inhibitors; AID 624246, 2012; 370,000 compounds, 0.028% hits; active = well fitted inhibition curve with a large enough effect in the polarisation, with a control signal flat; inconclusive = small, poorly fitted or top-dose-only effect, or effect the other way, or a change in a side signal; inactive = no such curve, though single readings can be large or run the other way; the % refers to the polarisation;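 also: polarization taken with two DNA probes labelled with fluorescein and Texas red; potency is read from the fitted curve at half-maximal effect; % of control where 0% means no effect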
Target sequence (P11308 whole entry, looked up, the tested form may be a part): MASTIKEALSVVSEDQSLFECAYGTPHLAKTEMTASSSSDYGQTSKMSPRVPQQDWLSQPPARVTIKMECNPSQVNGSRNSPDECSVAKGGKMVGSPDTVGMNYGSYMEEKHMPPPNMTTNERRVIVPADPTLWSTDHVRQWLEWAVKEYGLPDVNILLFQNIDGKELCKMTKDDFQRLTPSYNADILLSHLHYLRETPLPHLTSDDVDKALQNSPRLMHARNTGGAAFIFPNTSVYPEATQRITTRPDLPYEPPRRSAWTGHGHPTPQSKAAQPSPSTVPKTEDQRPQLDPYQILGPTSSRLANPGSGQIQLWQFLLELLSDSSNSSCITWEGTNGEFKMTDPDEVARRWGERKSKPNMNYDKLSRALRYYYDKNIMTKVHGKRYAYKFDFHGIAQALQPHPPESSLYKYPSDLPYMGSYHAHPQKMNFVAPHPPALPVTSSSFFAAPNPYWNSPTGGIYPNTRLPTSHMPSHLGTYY
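His-tagged ERG Ets domain (1 uM in the protein solution; 300mM KCl, 50mM Tris-HCl, 1mM EDTA, 1mM DTT, pH 7.5) received compound, then a probe mix of 5 nM fluorescein-DNA and 100nM Texas-615-DNA. Fluorescence polarization was read for both dyes.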
VP16 counter – VP16 counterscreen qHTS for inhibitors of ROR gamma transcriptional activity; Drosophila S2 Gal4-VP16 UAS-luciferase, luminescence, 20 h; Potency, µM (series often up to 53.6 µM), for the others: at the highest dose activity, negative = inhibition, hits mostly inhibitors; 310,000 compounds, 3.5% hits; AID 2546, 2010;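 also: Gal4-VP16 expression switched on by copper sulfate through the metallothionein promoter; potency is read from the fitted curve at half-maximal effect; % is scaled to controls: 0 for no effect and ±100 for the full control effect; nearly all actives have a fitted effect of over 50% in size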
Giardia killer – Small Molecules that selectively kill Giardia lamblia: qHTS. Giardia lamblia trophozoite viability. activity change, % at 7.66 µM, hits read low. 340,000 compounds, 0.15% hits; in the data active = activity change below about -80%; inconclusive = between about -30% and that limit;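 also: parasites exposed to compound for two days anaerobically before the ATP read; % is scaled to controls: 0 for no effect and ±100 for the full control effect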
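Media and compound were dispensed first, then trophozoites at 100 cells/well; plates sat 48 hrs at 37 deg C without oxygen before ATP luminescence reagent was added and read after 15-30 min at room temperature.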
* marks the source's active call; other numbers are inactive results; u = inconclusive; x = no result given; [ ] = dose if it differs, or a comment. Unless noted, calls follow the shape of the dose curve; as a rule, active = well fitted curve in the direction sought with a large enough effect; inconclusive = small, poorly fitted or top-dose-only effect, or another doubt; inactive = no such curve, though single readings can be large; an effect the other way counts as inactive or inconclusive.

SMILES | Integrin act MD | RORg inh | ERG Ets-DNA blk | VP16 counter | Giardia killer
O=C(NCc1ccc(F)cc1)C(c1ccccc1)c1ccccc1 | -7% | -23% | -13% | -3% | -15
COC(=O)C1=C(C(=O)OC)[C@@H]2N(C)c3ccccc3[C@@]23C[C@@H](C(=O)OC)N(C(=O)c2ccc(Br)cc2)C3=N1 | 3% | 45% | -7% | -17% | 18
CC(C)(C)c1ccc(OCC(=O)NNC(=S)NC(=O)c2ccco2)c(Br)c1 | -30% | 5µM* | 13% | 8.9µM* | 6
O=C1N/C(=N\N=C\c2cccs2)SC1Cc1ccc(Cl)cc1Cl (stereo not drawn) | 7% | 0.35µM* | 10% | 0.25µM* | 27
NC(=S)N=Nc1c(O)n(CC(=O)Nc2ccccc2)c2ccccc12 | -56% | u | 3% | -15% | -1
Clc1ccc(/C=C/c2nc3ccccc3[nH]2)c(Cl)c1 | 1% | u | -2% | 7.1µM* | u
O=C(CSc1ccc(Cl)cc1)Nc1nnc(-c2cccc([N+](=O)[O-])c2)s1 | 8% | 10µM* | 11% | u | -15
Cn1ncc(Cl)c1C(=O)N/N=C/c1ccccn1 | -26% | 1% | -2% | -1% | 21
O=C(Nc1cccnc1)c1cc2c(s1)-c1ccccc1OC2 | -38% | 4.5µM* | 15% | -9% | 8
Cc1ccc(NC(=O)c2cc(N3C(=O)C=CC3=O)ccc2N2CCOCC2)cc1Cl | -47% | 5.6µM* | -3% | 3.2µM* | -1
O=c1[nH]c2ccc(Cl)cc2c(-c2ccccc2)c1SC(=S)N1CCOCC1 | 1% | 1µM* | 6% | 4.5µM* | 31
Cc1cc(NC(=O)C2CCCCC2)n(-c2nc3ccccc3[nH]2)n1 | -36% | 1.6µM* | 2% | 1.4µM* | 3
O=C1C[C@@H](O)[C@@H](O)[C@H]2[C@@H]3C(=O)N(Cc4ccccc4)C(=O)[C@@H]3CC[C@H]12 | x | 9%[10 µM] | x | -5%[10 µM] | x
C=CC(C)(O)CC1[C@@]2(C)CCCC(C)(C)C2CC[C@]1(C)O (stereo partly drawn) | x | 2% | x | -26% | x
O=C(N/N=C/c1ccccc1OC(=O)c1ccc2c(c1)OCO2)c1cccc(F)c1 | -13% | 13µM* | 5% | u | 9
Cc1cc2c(cc1C)NC(=O)CC(c1ccccc1)=N2 | 34% | x | -4% | x | 12
CCn1nnc(NC(=O)c2ccc(C(C)(C)C)cc2)n1 | -22% | 13µM* | 0% | 13µM* | u
COC(=O)NC(/C(C(=O)OC)=C(\C)NCc1ccccc1)c1ccc2ccccc2c1 (stereo not drawn) | x | 17%[10 µM] | x | 4%[10 µM] | x
C[N+]1(C)CC(O)[C@H](C(=O)[O-])C1 (stereo partly drawn) | x | -15% | x | -2% | x
CC(C)COc1ccc(C(=O)N/N=C/c2ccoc2)cc1 | -11% | 18µM* | -5% | 14µM* | 12
Cc1ccc(C(=O)NC2CCCCC2)cc1S(=O)(=O)N1CCCC1 | 21% | u | 9% | 8% | -4
Cc1cc(Br)cc(/C=N/NC(=O)c2ccc3c(c2)OCO3)c1O | -38% | 2.5µM* | -1% | 3.5µM* | 37
CC(C)(C)c1ccc(C(CC(=O)O)NC(=O)Cc2ccc(Cl)cc2)cc1 (stereo not drawn) | -26% | -1% | 0% | 0% | 6
CC1CCc2c(sc(NC(=O)CSc3ncn[nH]3)c2C#N)C1 (stereo not drawn) | -50% | 0.32µM* | 4% | 0.079µM* | 20
COc1ccccc1N1C(=O)c2ccc(C(=O)Nc3cccc(C(C)=O)c3)cc2C1=O | 12% | 11% | 12% | 1% | 8
SMILES | Integrin act MD | RORg inh | ERG Ets-DNA blk | VP16 counter | Giardia killer
CC(=O)Nc1ccc(S(=O)(=O)Nc2ccc(S(=O)(=O)Nc3nccs3)cc2)cc1 | 4% | 0% | 7% | -1% | 8
Clc1ccc(/C=C/c2nc3ccccc3[nH]2)cc1 | -6% | 4.5µM* | 4% | 7.1µM* | u
CC(=O)Oc1ccc(N2C(=O)C3C4C=CC(CO)(O4)C3C2=O)cc1 (stereo not drawn) | -56% | 5µM* | 11% | u | 18
CCOC(=O)Cc1cc(=O)n2[nH]c(C)c(-c3ccc(Cl)cc3)c2n1 | -29% | 11µM* | x | u | 15
CCCCNc1nc(C)nc2c1nc(-c1ccccc1)n2CCN1CCCCC1 | x | 14µM* | x | -17% | x
COc1ccc(-c2nc(S(=O)(=O)c3ccc(C)cc3)c(NCc3ccccc3)o2)cc1 | x | x | -8% | x | x
CC(C)CN(C[C@@H](OP(=O)(O)O)[C@H](Cc1ccccc1)NC(=O)O[C@@H]1CCOC1)S(=O)(=O)c1ccc(N)cc1 | x | 24% | x | 3% | x
CCC(O)(CC)C(=O)N/N=C/c1cc(Br)cc(Br)c1O | 0% | 0.79µM* | -10% | 3.2µM* | 8
Cc1ccc2c(c1)nnn2C1CCN(S(=O)(=O)c2ccc(C(=O)N3C(C)CCCC3C)cc2)CC1 (stereo not drawn) | -13% | u | -14% | 16µM* | -11
Fc1cccc(NC(=S)NCCc2ccccc2)c1 | -52% | 3.2µM* | -7% | u | 7
CCC(C)C(NC(=O)c1ccc(Cl)cc1Cl)C(=O)O (stereo not drawn) | 7% | 3% | -1% | 0% | -12
Cc1nnc(NC(=O)c2ccc(N3CCCC3=O)cc2)s1 | 4% | x | 8% | x | -20
COc1ccc(-c2nnc(SCC(=O)NCC3CCCO3)o2)cc1 (stereo not drawn) | u | 13µM* | -7% | u | 8
CN1CCC(N(C)C(=S)NC(=O)c2cc(-c3cccc(Br)c3)nc3ccccc23)CC1 | -1% | 0.25µM* | -2% | 0.89µM* | -9
O=C(CCc1ccccc1)NNC(=O)CCc1ccccc1 | -11% | -6% | -7% | -12% | -3
CC(=O)OCON[N+]([O-])=NC1CCCCC1 | x | 14% | x | 3% | 37
O=C(Nc1ccc([N+](=O)[O-])cc1)Nc1ccc(OC(F)F)c(Cl)c1 | -44% | u | 21% | 13µM* | 2
COc1ccc(CN(C)C(=S)Nc2ccc(OC(F)F)cc2)cc1 | -17% | u | 11% | u | 2
O=C(NCCC1=CCCCC1)C1CCC(CNc2nc(=S)[nH]c3ccccc23)CC1 (stereo not drawn) | 0% | u | -2% | -5% | 10
CCOC(=O)Nc1ccc(C)cc1Br | 15% | 41% | -14% | 14% | -5
Fc1ccc(CNC(=S)NC2CCCCCC2)cc1 | 5% | 6.3µM* | 7% | 11µM* | 11
O=C(NC(NC(=S)Nc1ccccc1C(=O)O)C(Cl)(Cl)Cl)c1ccco1 (stereo not drawn) | 28% | -23% | x | -6% | 3
CN(C)S(=O)(=O)c1cccc(NC(=S)N/N=C/C(c2ccccc2)c2ccccc2)c1 | -17% | 3.5µM* | 1% | 5µM* | -4
S=C(NCc1ccccc1)N/N=C/c1cccs1 | u | 0.4µM* | 16% | 0.79µM* | 15
COc1cc(-c2ccno2)ccc1S(=O)(=O)N1CCN(c2cccc(Cl)c2)CC1 | x | x | 0% | x | x
C/C(CC(=O)Nc1cc(C)ccn1)=N\NC(=O)c1ccc(C(C)(C)C)cc1 | -12% | 11µM* | 4% | -16% | 12
CC[C@H](C)[C@H](NC(=O)CNC(=O)[C@H](CCCNC(=N)N)NC(=O)[C@H](CO)NC(=O)[C@H](C)NC(=O)[C@H](Cc1ccc(O)cc1)NC(=O)[C@H](Cc1c[nH]c2ccccc12)NC(=O)[C@H](C)NC(=O)[C@@H]1CCCN1C(=O)[C@H](CC(N)=O)NC(=O)[C@@H](NC(=O)[C@H](CC(=O)O)NC(=O)[C@@H]1CCCN1C(=O)[C@@H](N)[C@@H](C)O)[C@@H](C)CC)C(=O)N[C@@H](CCCNC(=N)N)C(=O)N1CCC[C@H]1C(=O)N[C@H](C(=O)NCC(=O)N[C@@H](CCCNC(=N)N)C(=O)N[C@@H](Cc1ccccc1)C(N)=O)C(C)C | x | 12% | x | 5% | x
S=C(NCCc1ccc(Cl)cc1)NC1CCCC1 | -12% | 2µM* | -3% | 6.3µM* | 3
CN(C)c1ccc(/C=N/NC(=O)c2ccco2)cc1 | 0% | -35% | -1% | -29% | 3
